An excerpt weighted towards active compounds, which were near 1% of everything screened.
gsp ag – qHTS for Agonist of gsp, the Etiologic Mutation Responsible for Fibrous Dysplasia/McCune-Albright Syndrome: qHTS | gsp mutant cells, cAMP HTRF, 30 min | Potency, µM (doses to about 76.9 µM), hits mostly activators | 340,000 compounds, 0.13% hits; active = well fitted activation curve with a large enough effect; inconclusive = small, poorly fitted or top-dose-only effect, or another doubt; inactive = no such curve, though single readings can be large or run the other way; cell line not stated here;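 note: phosphodiesterase inhibitor Ro 20-1724 added with compounds to block cAMP breakdown; nearly all actives have a fitted effect of over 60% in size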
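Cells in DMEM/10% FBS with G418 were pretreated with compounds in DMSO plus […] (300 uM stock) for 30 min at 37C. cAMP was measured by HTRF (cAMP-d2 plus anti-cAMP antibody-K) after 30 min at room temperature.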
TSHR antag – Antagonists of the Thyroid Stimulating Hormone Receptor: HTS campaign | Thyrotropin receptor (Homo sapiens), P16473 | TSHR-expressing cells, TSH-stimulated cAMP HTRF, 2 h; active compounds read low | activity change, negative = inhibition, % at 11.5 µM | 330,000 compounds, 0.2% hits | AID 504810, 2011;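 active = activity change below a set negative limit, meaning inhibition stronger than a set level, cut at about -70% in these data; inconclusive = activity change between two set negative limits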
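Read-out is FRET at 665 nm (cryptate excitation 337 nm) from a cryptate-tagged anti-cAMP antibody, competed by cell cAMP against cAMP-d2. Compounds are tested on freshly harvested TSHR cells challenged with 4nM TSH (EC80) for 2 hours at 37 deg C.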
gsp antag – qHTS for Antagonists of gsp, the Etiologic Mutation Responsible for Fibrous Dysplasia/McCune-Albright Syndrome: qHTS; gsp-mutant cells, cAMP HTRF, 30 min; Potency, µM (doses to about 76.9 µM), usual class: inhibitors; 340,000 compounds, 0.4% hits; calls by dose curve; cell line not stated here;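 note: intracellular cAMP measured with PDE inhibitor Ro 20-1724 present during compound exposure; nearly all actives have a fitted effect of over 65% in size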
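Cells, 2000/well, grown 16–24 h in DMEM 10% FBS with 0.5 mg/ml G418, then compounds plus […] (300 uM addition stock), 30 min at 37C. cAMP read by HTRF (cAMP-d2 and anti-cAMP antibody-K in lysis buffer) after 30 min RT.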
RXFP1 antagonist – qHTS Assay for Antagonists of the Relaxin Receptor RXFP1; activity change, negative = inhibition, % at 57.5 µM; HEK293-RXFP1, relaxin-stimulated cAMP HTRF, 30 min; active compounds read low; Relaxin receptor 1 (Homo sapiens), Q9HBX9; 350,000 compounds, 0.59% hits;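 active = activity change of -60% or lower, but not beyond a set lower limit; inconclusive = change between -60% and -40%, or beyond the set limit; inactive = change above -40%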
Target sequence (Q9HBX9 whole entry, looked up): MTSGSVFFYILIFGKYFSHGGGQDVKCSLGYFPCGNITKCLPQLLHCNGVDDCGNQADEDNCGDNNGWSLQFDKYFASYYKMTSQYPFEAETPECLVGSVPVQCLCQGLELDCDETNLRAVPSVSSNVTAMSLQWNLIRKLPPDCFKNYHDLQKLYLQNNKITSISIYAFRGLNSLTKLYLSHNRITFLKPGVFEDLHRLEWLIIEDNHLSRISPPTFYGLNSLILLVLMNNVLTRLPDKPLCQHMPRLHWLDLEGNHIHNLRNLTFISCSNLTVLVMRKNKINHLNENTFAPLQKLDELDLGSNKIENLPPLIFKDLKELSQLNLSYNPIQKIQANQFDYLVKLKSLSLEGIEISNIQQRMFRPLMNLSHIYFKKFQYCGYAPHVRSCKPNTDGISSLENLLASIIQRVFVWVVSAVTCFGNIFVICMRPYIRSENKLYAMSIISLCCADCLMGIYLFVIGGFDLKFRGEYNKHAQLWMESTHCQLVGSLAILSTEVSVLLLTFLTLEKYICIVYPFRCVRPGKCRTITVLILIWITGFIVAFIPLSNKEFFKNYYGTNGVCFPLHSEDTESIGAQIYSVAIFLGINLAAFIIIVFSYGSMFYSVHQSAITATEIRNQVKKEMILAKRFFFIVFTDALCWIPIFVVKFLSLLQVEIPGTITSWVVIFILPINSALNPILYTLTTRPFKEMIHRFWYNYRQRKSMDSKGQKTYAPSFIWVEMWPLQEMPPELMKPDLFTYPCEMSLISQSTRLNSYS
RXFP1 ag – qHTS Assay for Agonists of the Relaxin Receptor RXFP1 | Relaxin receptor 1 (Homo sapiens), Q9HBX9 | HEK293T-RXFP1 cAMP TR-FRET, 30 min; response scale: percent of porcine relaxin response, buffer zero | Potency, µM (doses to about 57.5 µM), actives largely listed as activators | 370,000 compounds, 0.3% hits | AID 2676, 2010; active = well fitted activation curve with a large enough effect; inconclusive = small, poorly fitted or top-dose-only effect; note: nearly all actives have a fitted effect of over 60% in size
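cAMP rise read by TR-FRET after 30 min, 37C compound exposure (up to 58 uM) in RXFP1-transfected HEK293 cells with Ro 20174 present. EC50 from Hill-equation fits, with 29 nM porcine relaxin as 100% and buffer as basal.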
Numbers stand for hits; i = inactive; ? = inconclusive; nt = not tested or not shown; ! = a repeat was not active; [ ] = dose if it differs, or a comment.

SMILES	gsp ag	TSHR antag	gsp antag	RXFP1 antagonist	RXFP1 ag
O=C(Nc1ccncc1)c1cn(-c2ccccc2)nc1-c1cccs1	i	-75	?	i	i
N#Cc1c(NC(=O)/C=C/c2ccco2)sc2c1CCCC2	i	i	i	i	i
CC1=NOC(=O)/C1=C\c1ccc(-c2ccc(Br)cc2)o1	4µM	i	i	i	i
Cc1ccc(C(=O)NC(=S)Nc2nc(-c3cccc([N+](=O)[O-])c3)cs2)c(Cl)c1	i[15.4 µM]	i	i	-89.3	i
CC(=O)CC/C=C(\C)CC/C=C(/C)CC/C=C(\C)CCC=C(C)C	nt	nt	nt	i	nt
O=C(Cc1ccc(Br)c2ccccc12)N/N=C/c1ccccn1	i[15.4 µM]	i	25µM	?	i
COc1ccc(OCCN2C(=O)c3ccccc3C2=O)c([N+](=O)[O-])c1	10µM	i	i	i	i
Cc1nn(-c2ccc(Cl)cc2)c(=O)c2ccccc12	i	i	i	i	i
COc1ccc2[nH]c3c(=O)n(CCCCC(=O)NCCN4CCCC4)c(=S)[nH]c3c2c1	i	i	i	?	i
CN1C/C(=C/c2ccncc2)C(=O)/C(=C/c2ccncc2)C1	?	i	i	i	i
Cc1nc2n(c(=O)c1CCN1CCC(C(=O)c3ccc(F)cc3)CC1)CCS2	nt	nt	nt	i	nt
O=C(C1=C(O)C(=O)N(CCCN2CCOCC2)C1c1ccc(Cl)cc1)c1cc2ccccc2o1 (stereo not drawn)	11µM	i	i	i	i
COc1ccc(CCNc2nc(C)nc3c2oc2ccccc23)cc1OC	i	?	40µM	?	i
Fc1ccc(CN2CCN(c3ncnc4scc(-c5ccc(F)cc5)c34)CC2)cc1	i	i	i	-68	i
Cc1nn(-c2ccc(F)cc2)c(Cl)c1/C=C(\CC(=O)O)c1nc2ccccc2s1	i	i	40µM	i	i
O=C(/C=C/c1ccccc1Cl)c1ccccc(=O)c1O	i	i	i	-79	i
O=C(c1ccc2c(c1)N(Cc1cccc(Cl)c1)C(=O)c1ccccc1S2=O)N1CCN(c2cccc(C(F)(F)F)c2)CC1 (stereo not drawn)	nt	nt	nt	i	i
O=C(c1ccc(-c2ccccc2)cc1)c1ccc([N+](=O)[O-])cc1	nt	i	nt	nt	i
CCN1C(=O)C2(C(C(=O)c3cc4ccccc4o3)=C(O)C(=O)N2CCCN2CCOCC2)c2ccccc21 (stereo not drawn)	i[15.4 µM]	i	i	i	16µM
Cc1cc(C)c(NC(=O)CSc2nc(=O)n(Cc3ccco3)c3c2CCC3)c(C)c1	nt	nt	nt	nt	i
O=C(C#Cc1ccccc1)c1ccc([N+](=O)[O-])cc1	i[15.4 µM]	i	i	-61	i
Cc1cccc(C(=O)Nc2nnc(S(=O)(=O)N(C)Cc3ccco3)s2)c1	i	i	i	i	14.1µM!
Cc1cc(C)n(-c2nc(Nc3ccccc3C(F)(F)F)nc(-n3nc(C)cc3C)n2)n1	i	i	28µM	?	i
Cn1c(=O)c([N+](=O)[O-])c(-n2ccnc2)c2ccccc21	i[15.4 µM]	i	?	-110	i
O=S(=O)(O)OCC1OC(OC2(COS(=O)(=O)O)OC(COS(=O)(=O)O)C(OS(=O)(=O)O)C2OS(=O)(=O)O)C(OS(=O)(=O)O)C(OS(=O)(=O)O)C1OS(=O)(=O)O (stereo not drawn)	nt	nt	nt	i	nt
SMILES	gsp ag	TSHR antag	gsp antag	RXFP1 antagonist	RXFP1 ag
CC(C)(C)OC(=O)CNC(=O)c1[nH]cnc1C(=O)NCCCCCN	i	i	i	nt	i
Cc1cccc(-n2c(=O)c3c(c4cc(C)ccc4n3C)n(C)c2=O)c1	nt	nt	nt	nt	i
COCCc1ccc(OCC2CO2)cc1 (stereo not drawn)	nt	nt	nt	i	nt
COc1cccc(-n2nnc3c(=O)n(CC(=O)NCC4CCCO4)cnc32)c1 (stereo not drawn)	11.2µM	i	i	i	i
O=C(Nc1ccc2c(c1)OCCO2)c1cnc2ccccn2c1=O	8.9µM	nt	i	i	nt
CCOc1ccc(CC(=O)NCCS(=O)(=O)N2CCN(c3ccc(OC)cc3)CC2)cc1	nt	nt	nt	i	i
N#Cc1cccc(-c2csc(N3CCC(C(N)=O)CC3)n2)c1	nt	i	nt	nt	nt
CCC(C(=O)Nc1ccsc1C(=O)OC)c1ccccc1 (stereo not drawn)	i[15.4 µM]	i	?	-63.5	i
Cc1c(Cl)sn(-c2ccc(Cl)cc2)c1=O	i	-87.8	i	?	i
